HP1b binding inh: HTS for Inhibitors of HP1-beta Chromodomain Interactions with Methylated Histone Tails | AlphaScreen HP1-beta / biotin-H3K9me3 peptide binding | AID 540317, 2011 | Potency, µM (titrated, usually from 114 µM), for the others: top-dose activity change, negative = inhibition, usual class: inhibitors | Chromobox protein homolog 1 (Homo sapiens), P83916 | 390,000 tested, 0.56% active; note: nearly all actives have a fitted effect of over 70% in size
Target sequence (P83916 whole entry, looked up): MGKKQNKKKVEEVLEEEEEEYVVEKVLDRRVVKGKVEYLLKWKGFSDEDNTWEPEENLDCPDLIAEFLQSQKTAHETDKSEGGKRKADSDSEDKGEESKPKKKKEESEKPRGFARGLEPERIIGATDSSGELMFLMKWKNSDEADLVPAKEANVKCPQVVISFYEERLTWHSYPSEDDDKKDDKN
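AlphaScreen: HP1-beta (50 nM) preformed 30 min with biotin-H3(1-18)K9me3 peptide (50 nM) in PBS pH 7.4, 0.01% Tween-20. Compound added for 30 min at RT, then streptavidin donor/nickel chelate acceptor beads (10 ug/mL) for 30 min.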
L3MBTL1 inh: qHTS Assay for the Inhibitors of L3MBTL1; Lethal(3)malignant brain tumor-like protein 1 (Homo sapiens), Q9Y468; AlphaScreen L3MBTL1–H3K9me1 peptide binding; AID 485360, 2010; Potency, µM (highest dose often 57.1 µM), inactives show top-dose activity, negative = inhibition, usual class: inhibitors; 230,000 tested, 0.66% active; note: % is set by controls: 0 for no effect and ±100 for the full control effect; nearly all actives have a fitted effect of over 60% in size
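L3MBTL1 50 nM + b-AHA-H3(1-15)K9me1 75 nM, 30 min RT; compound added, 30 min RT; streptavidin donor/Ni-chelate acceptor beads 10 ug/mL each final, 30 min RT dark; AlphaScreen read.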
JMJD2A Tudor inh: qHTS Assay for Inhibitors of JMJD2A-Tudor Domain. Potency, µM (top dose mostly 114 µM), for inactives: top-dose activity change, negative = inhibition, usual class: inhibitors. AlphaScreen JMJD2A-Tudor / H3K4me3 peptide binding. 390,000 tested, 4.4% active. AID 504339, 2011. Lysine-specific demethylase 4A (Homo sapiens), O75164; note: % is set by controls: 0 for no effect and ±100 for the full control effect; nearly all actives have a fitted effect of over 50% in size
G9a block: qHTS Assay for Inhibitors of Histone Lysine Methyltransferase G9a; 350,000 tested, 8.8% active; Potency, µM (titrated, usually from 102 µM), for the others: at the top dose activity, negative = inhibition, most hits filed as inhibitors; AID 504332, 2011; G9a H3K9 monomethylation, AlphaScreen, 2 h; note: % is set by controls: 0 for no effect and ±100 for the full control effect; nearly all actives have a fitted effect of over 75% in size
Target sequence (Q96KQ7 913-1193 limits assumed): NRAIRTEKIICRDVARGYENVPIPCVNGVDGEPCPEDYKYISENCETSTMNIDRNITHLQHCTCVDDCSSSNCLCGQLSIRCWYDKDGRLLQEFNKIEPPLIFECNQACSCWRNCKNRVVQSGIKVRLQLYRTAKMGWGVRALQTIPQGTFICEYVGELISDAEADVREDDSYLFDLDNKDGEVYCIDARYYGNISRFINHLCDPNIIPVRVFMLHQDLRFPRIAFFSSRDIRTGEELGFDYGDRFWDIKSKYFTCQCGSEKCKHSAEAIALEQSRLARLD
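Signal arises when biotinylated H3K9 peptide, once monomethylated, bridges streptavidin donor and antibody-captured acceptor beads. Enzyme at 20 nM was preincubated 15 min with test compounds; peptide 500 nM and SAM 20 uM then reacted for 2 h.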
BAZ2B inh: qHTS Assay for Inhibitors of BAZ2B; Potency, µM (titrated, usually from 114 µM), inactives show at the top dose activity change, negative = inhibition, hits mostly inhibitors; 360,000 tested, 4.4% active; AID 504333, 2011; AlphaScreen BAZ2B-H3K14Ac peptide displacement; note: % is set by controls: 0 for no effect and ±100 for the full control effect; nearly all actives have a fitted effect of over 60% in size
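AlphaScreen luminescence quantifies BAZ2B engagement of H3K14Ac peptide; the protein and biotinylated peptide are both at 50 nM final, buffer PBS pH 7.4 with 0.01% Tween-20, all steps at room temperature.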
Sfp PPTase inh: qHTS Assay for Inhibitors of Bacillus subtilis Sfp phosphopantetheinyl transferase (PPTase); Biochemical Sfp PPTase activity, qHTS; 310,000 tested, 3.5% active; Potency, µM, for inactives: largest response in the series, negative = inhibition, most hits filed as inhibitors; 4'-phosphopantetheinyl transferase ffp (Bacillus subtilis), Q9F4F7;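 note: the enzyme is Sfp with the accession as filed and its product quenches rhodamine fluorescence; 0% = enzyme reaction without inhibitor and -100% = no enzyme wells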
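Reaction rates are the 30-min fluorescence difference (ex 525, em 598 nm) in wells containing 15 nM Sfp, 5 uM rhodamine-CoA and 12.5 uM BHQ-2-YbbR at pH 7.6 with 10 mM MgCl2.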
Active calls of the source: *; ! = a repeat was not active; [ ] = dose if it differs, or a comment. Compounds with a hit are over-represented: about 12% of the library has one in this group of screens. Calls come from the whole dose curve; as a rule, active = well fitted curve in the direction sought with a large enough effect; inconclusive = small, poorly fitted or top-dose-only effect, or another doubt; inactive = no such curve, though single readings can be large; an effect the other way counts as inactive or inconclusive. Potency is the fitted concentration of half-maximal effect.

For Cc1ccc2nc(N3C(=O)C(O)=C(C(=O)c4ccco4)C3c3cccs3)sc2c1 (stereo unspecified) the results were HP1b binding inh -21.4%, L3MBTL1 inh -14.1%, JMJD2A Tudor inh 17.8µM*, G9a block 25.1µM*, BAZ2B inh 44.7µM* and Sfp PPTase inh inconclusive.
For Nc1ccccc1C(=O)C[C@H](N)C(=O)O the results were HP1b binding inh 1.6%, JMJD2A Tudor inh 17.8µM*, G9a block 1.9%[59 µM] and Sfp PPTase inh 70.8µM*.
`Cc1ccc(S(=O)(=O)NCC(=O)OCC(=O)c2ccc(Cl)s2)cc1` gave HP1b binding inh 21.1% and JMJD2A Tudor inh -10.3%.
For COc1ccc(C(=O)c2sc(Nc3ccccc3)nc2N)cc1OC the results were HP1b binding inh -24.0%, JMJD2A Tudor inh inconclusive, G9a block 70.8µM*, BAZ2B inh -32.5% and Sfp PPTase inh -17.1%.
For CCOc1ccc(-c2nc(SCC(=O)c3ccccc3)n[nH]2)cc1 the results were HP1b binding inh 19.9%, JMJD2A Tudor inh 25.1µM*, G9a block 14.1µM* and BAZ2B inh -14.5%.
`Cc1cccc(C)c1NC(=S)N(CCN(C)C)C(C)c1cccnc1` (stereo unspecified) gave HP1b binding inh 31.5%, JMJD2A Tudor inh -13.0%, G9a block -1.4%[59 µM], BAZ2B inh -24.0% and Sfp PPTase inh 79.4µM*.
`CN(CP(=O)(O)CN(C)S(C)(=O)=O)S(C)(=O)=O` gave HP1b binding inh 8.9%, L3MBTL1 inh -4.4%, JMJD2A Tudor inh 50.1µM*, G9a block -45.0%[12.7 µM], BAZ2B inh 89.1µM* and Sfp PPTase inh 8.7%.
For O=[N+]([O-])c1cc(S(=O)(=O)N2CCOCC2)ccc1N1CCNCC1 the results were HP1b binding inh 7.5%, L3MBTL1 inh 0.8%, JMJD2A Tudor inh -20.5%, G9a block 50.1µM* and BAZ2B inh -5.8%.
For COCCOC(=O)Cn1nnc2sc(-c3ccccc3)cc2c1=O the results were HP1b binding inh 13.4%, JMJD2A Tudor inh -32.7%, G9a block 7.3%[59 µM] and BAZ2B inh -4.9%.
Screening CCCn1c(/C=C/c2cc[n+](C)cc2)nc2ccccc21 returned HP1b binding inh 12.0%, L3MBTL1 inh 5.4%, JMJD2A Tudor inh inconclusive, G9a block 39.8µM*, BAZ2B inh inconclusive and Sfp PPTase inh 7.4%.
`CCOC(=O)N1CCN(c2c(NCc3ccccc3Cl)c(=O)c2=O)CC1` gave HP1b binding inh 31.2%, L3MBTL1 inh 2.1%, JMJD2A Tudor inh -7.5%, G9a block 19.7%, BAZ2B inh -9.1% and Sfp PPTase inh 20.8%.
O=C(O)c1cccc(NC(=S)NC(=O)c2ccc(-c3ccc(Cl)cc3)o2)c1 was read as HP1b binding inh -25.3%, JMJD2A Tudor inh inconclusive, G9a block 44.7µM*, BAZ2B inh inconclusive and Sfp PPTase inh inconclusive.
`Cc1cccc(OCCSc2nc3ccccc3n2CCC(=O)O)c1` gave HP1b binding inh 34.2%, L3MBTL1 inh -7.5%, JMJD2A Tudor inh -12.6%, G9a block 9.8%, BAZ2B inh -32.3% and Sfp PPTase inh 19.2%.
CN1C(=CC=C2C=C(I)C(=O)C(I)=C2)C(C)(C)c2ccccc21 was read as HP1b binding inh inconclusive, L3MBTL1 inh -16.2%, JMJD2A Tudor inh inconclusive, BAZ2B inh inconclusive and Sfp PPTase inh 89.1µM*.

Assay outcomes deposited in PubChem by National Center for Advancing Translational Sciences (NCATS).
